Laboratory results from PubChem BioAssay (Tox21).
Inconclusive results are not listed. The source made the active and inactive calls. Unless noted, the call rests on the fitted dose curve; in most records, active means well fitted curve in the direction sought with a large enough effect in the repeat runs; inconclusive means weak or mixed curves; inactive means no such curve, though single readings can be large; an effect the other way counts as inactive or inconclusive.

What was measured:
[1] = qHTS assay to identify small molecule antagonists of the sonic hedgehog signaling (Shh) pathway (AID 1259369; calls by dose curve; further: nearly all actives have a fitted effect of over 45% in size; further: potency means the concentration at half of the fitted maximal effect)
Summary of the method: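 Luminescence readout: firefly Luc under Gli1 response element in 3T3Gli1-Luc cells (NIH/3T3 clone). Antagonist mode, stimulation by conditioned medium; compound exposure 24hr at 37 C, 5% CO2.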

[2] = qHTS assay to identify small molecule agonists of the androgen receptor (AR) signaling pathway in the presence of an antagonist - cell viability counter screen (AID 1259379); further: nearly all actives have a fitted effect of over 25% in size; further: potency means the concentration at half of the fitted maximal effect;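 on activity change, negative = cytotoxicity: MDA-kb2 human breast cancer cells carrying an MMTV luciferase reporter; series mostly up to about 92 µM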
Summary of the method: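 Viability counter screen: CellTiter-Fluor fluorescence, measured in the same wells as the luciferase read-out. MDA-kb2 cells, 3,000/well, with nilutamide at 3.0uM final and compounds at 15 concentrations, 16 hr at 37C, 0% CO2.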

[3] = biological target: Androgen receptor (Homo sapiens) (UniProt P10275); experiment: qHTS assay to identify small molecule agonists of the androgen receptor (AR) signaling pathway in the presence of an antagonist (AID 1259381; calls by dose curve; further: nearly all actives have a fitted effect of over 15% in size)
Chain of Androgen receptor (Homo sapiens) (P10275 whole entry, looked up): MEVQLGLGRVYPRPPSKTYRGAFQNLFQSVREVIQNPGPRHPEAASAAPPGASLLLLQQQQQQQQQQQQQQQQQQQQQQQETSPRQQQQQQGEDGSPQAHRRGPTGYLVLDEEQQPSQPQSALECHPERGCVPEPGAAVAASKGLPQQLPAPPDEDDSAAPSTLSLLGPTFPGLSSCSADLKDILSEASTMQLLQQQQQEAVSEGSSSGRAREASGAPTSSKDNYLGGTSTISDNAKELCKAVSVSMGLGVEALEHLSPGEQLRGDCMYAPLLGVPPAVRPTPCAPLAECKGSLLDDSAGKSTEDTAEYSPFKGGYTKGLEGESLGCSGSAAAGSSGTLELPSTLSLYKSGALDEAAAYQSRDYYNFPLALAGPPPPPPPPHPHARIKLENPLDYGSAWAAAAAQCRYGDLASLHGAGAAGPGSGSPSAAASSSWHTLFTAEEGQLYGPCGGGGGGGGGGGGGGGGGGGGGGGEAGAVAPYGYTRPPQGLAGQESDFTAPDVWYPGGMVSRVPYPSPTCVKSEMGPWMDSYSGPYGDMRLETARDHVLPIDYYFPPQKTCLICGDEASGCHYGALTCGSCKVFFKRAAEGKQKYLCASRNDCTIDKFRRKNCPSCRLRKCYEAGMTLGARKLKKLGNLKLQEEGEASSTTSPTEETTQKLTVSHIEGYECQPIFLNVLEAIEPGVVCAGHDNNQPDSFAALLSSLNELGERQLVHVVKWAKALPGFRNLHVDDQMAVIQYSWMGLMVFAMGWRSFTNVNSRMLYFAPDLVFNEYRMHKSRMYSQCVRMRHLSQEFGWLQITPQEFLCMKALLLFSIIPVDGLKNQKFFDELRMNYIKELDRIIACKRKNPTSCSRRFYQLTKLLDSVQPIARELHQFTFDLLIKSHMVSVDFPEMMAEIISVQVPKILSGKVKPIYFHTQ
Summary of the method: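 Luciferase read-out (ONE-Glo, 30min room temperature) in MDA-kb2 MMTV-reporter cells; agonist mode run in presence of AR antagonist nilutamide, 3.0uM final. Compounds tested as 15-point series, 16hr exposure at 37C, 0% CO2.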

[4] = qHTS assay to identify small molecule antagonists of the estrogen receptor beta (ER-beta) signaling pathway - cell viability counter screen (AID 1259382); further: nearly all actives have a fitted effect of over 55% in size; further: potency means the concentration at half of the fitted maximal effect; on activity change, negative = cytotoxicity: series mostly up to about 92 µM
Summary of the method: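 Luminescent ATP read-out (CellTiter-Glo, 30 min, RT) taken in the same wells as the bla reporter assay. HEK293T ER-beta-UAS-bla cells in 2% charcoal-stripped FBS were exposed to compounds with 1nM E2 for 16 hr at 37C.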

[5] = biological target: Estrogen receptor (Homo sapiens) (UniProt P03372); experiment: qHTS assay to identify small molecule agonists of the estrogen receptor alpha (ER-alpha) signaling pathway in the presence of an antagonist (AID 1259383; calls by dose curve; further: nearly all actives have a fitted effect of over 15% in size; further: potency means the concentration at half of the fitted maximal effect; on activation: top concentration of the series differs between compounds)
Chain of Estrogen receptor (Homo sapiens) (P03372 whole entry, looked up): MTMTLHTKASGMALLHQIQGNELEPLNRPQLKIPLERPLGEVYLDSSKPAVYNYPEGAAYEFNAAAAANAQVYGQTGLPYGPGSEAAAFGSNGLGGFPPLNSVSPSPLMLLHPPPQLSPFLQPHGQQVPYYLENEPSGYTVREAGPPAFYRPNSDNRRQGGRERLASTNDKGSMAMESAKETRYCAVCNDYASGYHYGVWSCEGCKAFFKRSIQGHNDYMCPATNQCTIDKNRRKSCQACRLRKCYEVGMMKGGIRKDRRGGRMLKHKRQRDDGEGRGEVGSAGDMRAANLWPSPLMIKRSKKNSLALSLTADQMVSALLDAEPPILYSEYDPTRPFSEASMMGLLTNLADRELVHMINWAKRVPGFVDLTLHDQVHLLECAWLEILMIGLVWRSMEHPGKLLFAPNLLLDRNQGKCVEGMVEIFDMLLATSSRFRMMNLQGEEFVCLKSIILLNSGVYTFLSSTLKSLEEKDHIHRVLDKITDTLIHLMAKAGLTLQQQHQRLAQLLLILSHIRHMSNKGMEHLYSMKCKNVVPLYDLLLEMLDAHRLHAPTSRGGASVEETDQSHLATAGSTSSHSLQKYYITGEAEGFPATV
Summary of the method: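 Luciferase luminescence (ONE-Glo, 30min at room temperature) measured in VM7Luc4E2 cells after 22hr compound exposure at 15 concentrations, with 10.0nM ICI-182,780 final present; cells express endogenous ER-alpha and carry four EREs upstream of luciferase.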

[6] = qHTS assay to identify small molecule agonists or antagonists of the thyroid stimulating hormone receptor (TSHR) signaling pathway - wild type cell line counter screen (AID 1259384; calls by dose curve)
Summary of the method: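 Wild-type Hek293 cells, 800/well, 18 h at 37C, then compound with Ro20-1724 for 30 min RT. cAMP by HTRF (cAMP-d2/anti-cAMP cryptate), 1 h RT, fluorescence read. 15 concentrations, triplicates.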

[7] = biological target: Thyrotropin receptor (Homo sapiens) (UniProt P16473); experiment: qHTS assay to identify small molecule antagonists of the thyroid stimulating hormone receptor (TSHR) signaling pathway (AID 1259385; calls by dose curve; further: nearly all actives have a fitted effect of over 20% in size)
Chain of Thyrotropin receptor (Homo sapiens) (P16473 whole entry, looked up): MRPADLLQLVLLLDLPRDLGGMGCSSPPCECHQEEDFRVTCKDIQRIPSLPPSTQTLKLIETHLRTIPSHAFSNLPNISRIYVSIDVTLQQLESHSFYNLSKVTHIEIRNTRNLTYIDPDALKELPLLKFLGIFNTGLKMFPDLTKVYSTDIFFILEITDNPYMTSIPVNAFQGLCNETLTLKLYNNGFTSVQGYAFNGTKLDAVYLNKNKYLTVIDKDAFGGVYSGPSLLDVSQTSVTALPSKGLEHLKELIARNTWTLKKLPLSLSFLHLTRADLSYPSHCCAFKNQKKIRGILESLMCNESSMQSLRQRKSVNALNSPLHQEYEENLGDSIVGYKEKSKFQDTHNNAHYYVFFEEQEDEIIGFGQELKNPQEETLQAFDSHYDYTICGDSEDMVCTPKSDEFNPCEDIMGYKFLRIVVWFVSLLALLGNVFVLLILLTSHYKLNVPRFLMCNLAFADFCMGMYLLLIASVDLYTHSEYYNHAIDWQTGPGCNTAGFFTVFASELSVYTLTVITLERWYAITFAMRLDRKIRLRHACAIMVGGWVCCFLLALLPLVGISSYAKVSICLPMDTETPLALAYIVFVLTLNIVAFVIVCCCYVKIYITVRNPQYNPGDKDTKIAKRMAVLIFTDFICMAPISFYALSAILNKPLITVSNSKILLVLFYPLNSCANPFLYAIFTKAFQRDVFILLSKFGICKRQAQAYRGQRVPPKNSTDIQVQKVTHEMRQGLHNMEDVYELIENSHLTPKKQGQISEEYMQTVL
Summary of the method: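 TSHR-HEK293 cells (800/well) plated 18 h, then compounds with Ro20-1724 and TSH at 1.5 ng/mL final, 30 min at room temperature. cAMP quantified by HTRF (cAMP-d2/anti-cAMP-cryptate, 1 h); 15 concentrations in triplicate.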

[8] = qHTS assay to identify small molecule agonists of the estrogen receptor alpha (ER-alpha) signaling pathway in the presence of an antagonist - cell viability counter screen (AID 1259386);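 further: cells exposed to compounds for 22 h at 37 °C before the viability read; nearly all actives have a fitted effect of over 30% in size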; further: potency means the concentration at half of the fitted maximal effect; on activity change, negative = cytotoxicity: series mostly up to about 92 µM
Summary of the method: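 Read-out: CellTiter-Fluor fluorescence after 1hr reagent incubation, measured in the same wells as the luciferase readout. VM7Luc4E2 cells were exposed to 15 compound concentrations with 10.0nM ICI-182,780 for 22hr at 37C.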

[9] = biological target: Progesterone receptor (Homo sapiens) (UniProt P06401); experiment: qHTS assay to identify small molecule antagonists of the progesterone receptor (PR) signaling pathway (AID 1346795; active means well fitted inhibition curve with a large enough effect in the signal ratio in the repeat runs, not every such curve was filed as active; the % refers to the signal ratio; further: potency means the concentration at half of the fitted maximal effect)
Chain of Progesterone receptor (Homo sapiens) (P06401 whole entry, looked up): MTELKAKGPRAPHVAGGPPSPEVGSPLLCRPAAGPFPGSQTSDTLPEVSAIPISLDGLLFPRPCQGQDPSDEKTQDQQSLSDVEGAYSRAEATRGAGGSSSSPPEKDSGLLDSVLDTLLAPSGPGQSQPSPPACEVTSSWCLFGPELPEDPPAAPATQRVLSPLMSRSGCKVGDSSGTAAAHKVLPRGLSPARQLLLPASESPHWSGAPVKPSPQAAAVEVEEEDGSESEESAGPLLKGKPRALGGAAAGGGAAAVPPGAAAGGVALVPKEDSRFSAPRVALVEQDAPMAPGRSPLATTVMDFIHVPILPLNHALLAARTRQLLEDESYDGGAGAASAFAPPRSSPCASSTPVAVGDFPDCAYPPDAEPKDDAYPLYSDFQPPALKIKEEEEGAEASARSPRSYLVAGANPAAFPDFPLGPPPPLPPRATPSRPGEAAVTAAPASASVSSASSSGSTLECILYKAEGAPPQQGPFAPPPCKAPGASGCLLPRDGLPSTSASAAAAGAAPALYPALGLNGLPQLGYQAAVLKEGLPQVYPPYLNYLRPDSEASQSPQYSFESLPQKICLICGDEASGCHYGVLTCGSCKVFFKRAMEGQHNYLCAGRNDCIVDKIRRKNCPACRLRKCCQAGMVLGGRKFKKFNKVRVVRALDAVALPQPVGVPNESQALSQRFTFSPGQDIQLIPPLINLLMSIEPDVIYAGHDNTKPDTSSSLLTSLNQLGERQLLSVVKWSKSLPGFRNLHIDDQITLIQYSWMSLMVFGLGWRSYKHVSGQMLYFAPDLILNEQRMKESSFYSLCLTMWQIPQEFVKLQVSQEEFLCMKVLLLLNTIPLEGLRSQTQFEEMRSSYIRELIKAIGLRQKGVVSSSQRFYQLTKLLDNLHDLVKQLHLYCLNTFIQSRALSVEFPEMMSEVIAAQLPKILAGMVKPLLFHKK
Summary of the method: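 Read-out is fluorescence from the LiveBLAzer B/G FRET substrate, cleaved by a UAS-controlled beta-lactamase in PR-UAS-bla HEK293T cells after 16 hr exposure to compound plus 1 nM promegestone (final), followed by 2 hr at room temperature.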

[10] = qHTS assay to identify small molecule antagonists of the progesterone receptor (PR) signaling pathway - cell viability counter screen (AID 1346798);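 further: HEK293T PR-UAS-bla cells stimulated with the agonist R5020; series mostly up to about 92 µM; nearly all actives have a fitted effect of over 50% in size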
Summary of the method: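 HEK293T PR-UAS-bla, 2% charcoal-stripped FBS; 4 hr pre-plate; cpd + R5020, 16 h 37C; LiveBLAzer read first; then CellTiter-Glo 30 min RT, luminescence.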

[11] = qHTS assay to identify small molecule antagonists of the TGF-beta/Smad signaling pathway - cell viability counter screen (AID 1346824); further: nearly all actives have a fitted effect of over 50% in size
Summary of the method: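 SBE-bla HEK 293T cells, incubated overnight, then compound plus 0.25 ng/mL TGF-beta1 (stock added) for 5 hr at 37 C. Viability was read in the same wells by CellTiter-Glo luminescence after 30 min at room temperature.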

[12] = qHTS assay to identify small molecule agonists of the TGF-beta/Smad signaling pathway - cell viability counter screen (AID 1346829); further: top concentration of the series differs between compounds; nearly all actives have a fitted effect of over 45% in size
Summary of the method: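 SBE-bla HEK 293T cells plated overnight, compound exposure 5 hr at 37 C. Viability read in the same wells by CellTiter-Glo luminescence after 30 min at room temperature, following the beta-lactamase read.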

[13] = qHTS assay to identify small molecule agonists of the TGF-beta/Smad signaling pathway (AID 1346859; active means well fitted activation curve with a large enough effect in the signal ratio in the repeat runs, not every such curve was filed as active; the % refers to the signal ratio; further: series mostly up to about 77 µM)
Summary of the method: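 SBE-bla HEK 293T, 4,000 cells/well, plated o/n; cpd in DMSO, 5 hr, 37 C/5% CO2; B/G FRET substrate 2 hr RT; ex 405, em 460/530 nm.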

[14] = biological target: Thyrotropin-releasing hormone receptor (Homo sapiens) (UniProt P34981); experiment: qHTS assay to identify small molecule antagonists of the thyrotropin-releasing hormone receptor (TRHR) signaling pathway (AID 1346877; active means well fitted inhibition curve with a large enough effect in the repeat runs, not every such curve was filed as active; further: series mostly up to about 51 µM)
Chain of Thyrotropin-releasing hormone receptor (Homo sapiens) (P34981 whole entry, looked up): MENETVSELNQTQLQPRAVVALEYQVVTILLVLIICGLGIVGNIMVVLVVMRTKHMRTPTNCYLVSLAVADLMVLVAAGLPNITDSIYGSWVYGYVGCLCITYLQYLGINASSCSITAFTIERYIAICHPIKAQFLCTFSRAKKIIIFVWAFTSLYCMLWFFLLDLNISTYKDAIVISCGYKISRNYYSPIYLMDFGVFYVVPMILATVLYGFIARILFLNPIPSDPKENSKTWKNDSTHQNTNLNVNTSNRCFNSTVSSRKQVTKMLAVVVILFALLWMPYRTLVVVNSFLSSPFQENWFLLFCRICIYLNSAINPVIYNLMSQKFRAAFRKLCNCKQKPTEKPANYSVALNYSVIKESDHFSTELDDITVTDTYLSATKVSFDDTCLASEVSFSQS
Summary of the method: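 HEK293/TRHR cells, 18 h, 37 °C; Ca2+ dye 2 h; cpd 5 min RT; TRH 1 nM final; fluorescence read 3 min, 1 s intervals; 15 concs, triplicate.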

[15] = biological target: Thyrotropin-releasing hormone receptor (Homo sapiens) (UniProt P34981); experiment: qHTS assay to identify small molecule agonists of the thyrotropin-releasing hormone receptor (TRHR) signaling pathway (AID 1346891; calls by dose curve; further: series mostly up to about 58 µM)
Summary of the method: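 Intracellular calcium rise, read as fluorescence every second for 3 min, served as the agonist signal in dye-loaded HEK293 cells expressing TRHR; each compound ran at 15 concentrations in triplicate.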

[16] = qHTS assay to identify small molecule agonists of the estrogen receptor beta (ER-beta) signaling pathway - cell viability counter screen (AID 1259380); further: nearly all actives have a fitted effect of over 30% in size; further: potency means the concentration at half of the fitted maximal effect
Summary of the method: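 Luminescence read-out (CellTiter-Glo, 30 min, room temp) taken in the same wells as the beta-lactamase reporter assay; ER-beta-UAS-bla HEK293T cells exposed to DMSO-dissolved compounds for 16 hr at 37C in 2% charcoal-stripped FBS medium.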

[17] = qHTS assay to identify small molecule agonists of the progesterone receptor (PR) signaling pathway - cell viability counter screen (AID 1346799; calls by dose curve; further: nearly all actives have a fitted effect of over 45% in size)
Summary of the method: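 Luminescence from CellTiter-Glo, added after the beta-lactamase FRET read in the same wells, gave cytotoxicity in PR-UAS-bla HEK293T cells treated with compounds for 16 hr at 37C.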

[18] = biological target: Progesterone receptor (Homo sapiens) (UniProt P06401); experiment: qHTS assay to identify small molecule agonists of the progesterone receptor (PR) signaling pathway (AID 1346784; calls by dose curve; further: nearly all actives have a fitted effect of over 30% in size; further: potency means the concentration at half of the fitted maximal effect)
Summary of the method: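 Beta-lactamase reporter read-out: after 16 hr compound treatment at 37C and a further 2 hr at room temperature with LiveBLAzer B/G FRET substrate, fluorescence was measured in PR-UAS-bla HEK 293T cells grown in 2% charcoal-stripped serum.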

[19] = biological target: Estrogen receptor beta (Homo sapiens) (UniProt Q92731); experiment: qHTS assay to identify small molecule agonists of the estrogen receptor beta (ER-beta) signaling pathway (AID 1259377; active means well fitted activation curve with a large enough effect in the signal ratio in the repeat runs, not every such curve was filed as active; the % refers to the signal ratio)
Chain of Estrogen receptor beta (Homo sapiens) (Q92731 whole entry, looked up): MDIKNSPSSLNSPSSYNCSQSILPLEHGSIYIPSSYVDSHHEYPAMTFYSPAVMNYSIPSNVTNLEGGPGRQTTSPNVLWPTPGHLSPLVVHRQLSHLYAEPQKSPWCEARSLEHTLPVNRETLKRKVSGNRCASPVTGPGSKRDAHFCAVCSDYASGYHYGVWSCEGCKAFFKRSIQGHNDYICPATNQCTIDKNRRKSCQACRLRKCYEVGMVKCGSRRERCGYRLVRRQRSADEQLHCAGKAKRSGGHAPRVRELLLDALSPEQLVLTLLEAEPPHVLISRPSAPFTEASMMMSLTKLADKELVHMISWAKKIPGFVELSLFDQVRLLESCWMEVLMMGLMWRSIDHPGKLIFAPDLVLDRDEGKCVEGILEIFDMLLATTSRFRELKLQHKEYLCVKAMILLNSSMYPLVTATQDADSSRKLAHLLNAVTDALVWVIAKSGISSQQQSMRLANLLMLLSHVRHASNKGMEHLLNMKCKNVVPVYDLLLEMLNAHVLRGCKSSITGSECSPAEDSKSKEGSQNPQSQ
Summary of the method: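 HEK293T ER-beta-UAS-bla; 2% charcoal-stripped FBS; cells pre-incubated 6 hr, compound 16 hr, 37C/5% CO2; LiveBLAzer B/G FRET substrate 2 h RT; fluorescence intensity read.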

[20] = biological target: Estrogen receptor beta (Homo sapiens) (UniProt Q92731); experiment: qHTS assay to identify small molecule antagonists of the estrogen receptor beta (ER-beta) signaling pathway (AID 1259378; active means well fitted inhibition curve with a large enough effect in the signal ratio in the repeat runs, not every such curve was filed as active; the % refers to the signal ratio)
Summary of the method: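 ER-beta-UAS-bla HEK293T cells in 2% charcoal-stripped FBS medium treated with compound plus 1nM final 17-beta-estradiol for 16 hr at 37C. Beta-lactamase reporter read by FRET substrate fluorescence after 2 hours at room temperature.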
On the % scale 0 is the no-effect control and ±100 the full control effect.

NC(=S)NC(N)=S
inactive: Potency [1] | Potency [2] | outcome [3] | Potency [4] | Potency [5] | outcome [6] | Potency [7] | Potency [8] | Potency [9] | Potency [10] | Potency [11] | Potency [12] | Potency [13] | Potency [14] | outcome [15]

CC1=CCC(=C(C)C)CC1
inactive: Potency [1] | Potency [2] | Potency [16] | Potency [4] | Potency [5] | Potency [8] | Potency [9] | Potency [10] | Potency [17] | Potency [12] | Potency [13]

CC(C)CCOC(=O)/C=C/c1ccccc1
inactive: Potency [1] | Potency [2] | Potency [16] | Potency [4] | Potency [5] | outcome [6] | Potency [18] | Potency [9] | Potency [10] | Potency [17] | Potency [11] | Potency [12] | Potency [13] | Potency [14] | outcome [15]

CCOc1ccc2ccccc2c1C(=O)N[C@@H]1C(=O)N2[C@@H]1SC(C)(C)[C@@H]2C(=O)O
inactive: Potency [1] | Potency [2] | outcome [3] | Potency [4] | Potency [5] | outcome [6] | Potency [7] | Potency [18] | Potency [9] | Potency [10] | Potency [17] | Potency [11] | Potency [12] | Potency [13] | Potency [14] | outcome [15]

O=c1oc2cc(O)ccc2c2oc3cc(O)ccc3c12
inactive: Potency [2] | Potency [4] | Potency [8] | Potency [18] | Potency [10] | Potency [17] | Potency [11] | Potency [12] | Potency [14] | outcome [15]
active: Potency [1] 13.1 µM | Potency [16] 37 µM

O=C1OC2(c3ccc(O)cc3Oc3cc(O)ccc32)c2ccc(N=C=S)cc21
inactive: Potency [1] | Potency [16] | Potency [4] | outcome [6] | Potency [7] | Potency [9] | Potency [10] | Potency [11] | Potency [12] | Potency [13]
active: Potency [18] 0.879 µM

C=CC(=O)OCCOC(=O)C=C
active: Potency [5] 61.1 µM
inactive: Potency [1] | Potency [16] | outcome [3] | Potency [4] | outcome [6] | Potency [7] | Potency [8] | Potency [18] | Potency [9] | Potency [10] | Potency [17] | Potency [11] | Potency [12] | Potency [13] | Potency [14] | outcome [15]

CCC(C)[O-].CCC(C)[O-].CCOC(=O)/C=C(/C)[O-].[Al+3]
inactive: Potency [1] | Potency [2] | Potency [16] | Potency [4] | outcome [6] | Potency [7] | Potency [18] | Potency [9] | Potency [10] | Potency [17] | Potency [11] | Potency [12] | Potency [13]

NC[C@H]1O[C@H](O[C@H]2[C@H](O[C@@H]3O[C@H](CO)[C@@H](O)[C@H]3O)C(O)[C@H](N)C[C@@H]2N)[C@H](N)[C@@H](O)[C@@H]1O (some centres not stated)
inactive: activity change, negative = inhibition [1] -6.57% [at 8.39 µM] | activity change, negative = cytotoxicity [2] 2.75% [at 8.39 µM] | activity change, negative = cytotoxicity [16] 1.6% [at 8.39 µM] | activity change, negative = cytotoxicity [4] 0.11% [at 8.39 µM] | cAMP activity change [6] -9.73% [at 8.39 µM] | activity change, negative = inhibition [7] -4.82% [at 8.39 µM] | activity change, negative = cytotoxicity [8] 3.36% [at 8.39 µM] | activation [18] 14.9% [at 8.39 µM] | activity change, negative = inhibition [9] 0.98% [at 8.39 µM] | activity change, negative = cytotoxicity [10] 12.4% [at 8.39 µM] | activity change, negative = cytotoxicity [17] 9.53% [at 8.39 µM] | viability change, negative = cytotoxic [11] -16.4% [at 6.97 µM] | activity change, negative = cytotoxicity [12] 21.1% [at 6.97 µM] | activation [13] 6.05% [at 6.97 µM] | activity, negative = inhibition [14] 3.15% [at 4.65 µM] | activation [15] -0.179% [at 5.23 µM]

CC(N=C(NC#N)Nc1ccncc1)C(C)(C)C (configuration not stated)
inactive: Potency [1] | Potency [2] | Potency [16] | Potency [4] | outcome [6] | Potency [7] | Potency [18] | Potency [9] | Potency [17] | Potency [11] | Potency [12] | Potency [13] | Potency [14] | outcome [15]

O=C1CCc2ccc(OCCCCN3CCN(c4cccc(Cl)c4Cl)CC3)cc2N1
inactive: outcome [6] | Potency [7] | Potency [14] | outcome [15]
active: Potency [1] 11.9 µM | Potency [2] 26.6 µM | Potency [16] 10.6 µM | Potency [4] 33.5 µM | Potency [8] 29.8 µM

O=C(O)c1cc(-c2ccc(F)cc2F)ccc1O
inactive: Potency [1] | Potency [2] | Potency [5] | Potency [8] | Potency [18] | Potency [9] | Potency [10] | Potency [17] | Potency [11] | Potency [12]

CC(=O)c1ccc(C(C)=O)cc1
inactive: Potency [19] | Potency [20] | Potency [2] | Potency [16] | outcome [3] | Potency [4] | outcome [6] | Potency [7] | Potency [9] | Potency [17] | Potency [12] | Potency [13] | Potency [14] | outcome [15]

CC[N+](CC)(CC)CCOC(=O)C(C1CCCC1)C1CCCC1
inactive: Potency [1] | Potency [16] | Potency [4] | Potency [5] | Potency [8] | Potency [18] | Potency [9] | Potency [10] | Potency [17] | Potency [11] | Potency [12] | Potency [13] | Potency [14] | outcome [15]
active: Potency [2] 33.5 µM

CN1CCN(Cc2cc(-c3ccc4[nH]c(=O)oc4c3)co2)[C@@H](c2ccc(F)cc2)C1
inactive: Potency [4] | Potency [5] | outcome [6] | Potency [7] | Potency [18] | Potency [10] | Potency [11] | Potency [12] | Potency [13] | Potency [14] | outcome [15]
active: Potency [1] 4.16 µM | Potency [16] 13.2 µM | Potency [9] 46.7 µM
